# Test results as given in PubChem BioAssay AID504847 (National Center for Advancing Translational Sciences (NCATS), 2011).
# Where “and” joins values, the source holds several entries; their conditions need not be identical. Equal values may be shown once. About 3,700 (0.93%) of roughly 400,000 compounds were called active. Not shown: some 3% with an inconclusive outcome. This is one part of a sample in which actives are shown more often than they occur. Values without a mark were called inactive. The call rests on the fitted dose curve; in most records, active means well fitted inhibition curve with a large enough effect; inconclusive means small, poorly fitted or top-dose-only effect, or another doubt; inactive means no such curve, though single readings can be large or run the other way.
# Molecular target: Vitamin D3 receptor (Homo sapiens) (UniProt P11473)
# Test: Inhibitors of the vitamin D receptor (VDR): qHTS
# Conditions: VDR-SRC2-3 peptide fluorescence polarization, 2 h; max response, negative = inhibition: stronger effect = lower value
# Summary of the method: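 VDR–SRC2-3 interaction, FP format. Cmpds 23 nl via pintool, brief spin, 2 h ambient incubation.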
# On the % scale 0 is the no-effect control and ±100 the full control effect; potency means the concentration at half of the fitted maximal effect.
# Vitamin D3 receptor (Homo sapiens), sequence (P11473 whole entry, looked up): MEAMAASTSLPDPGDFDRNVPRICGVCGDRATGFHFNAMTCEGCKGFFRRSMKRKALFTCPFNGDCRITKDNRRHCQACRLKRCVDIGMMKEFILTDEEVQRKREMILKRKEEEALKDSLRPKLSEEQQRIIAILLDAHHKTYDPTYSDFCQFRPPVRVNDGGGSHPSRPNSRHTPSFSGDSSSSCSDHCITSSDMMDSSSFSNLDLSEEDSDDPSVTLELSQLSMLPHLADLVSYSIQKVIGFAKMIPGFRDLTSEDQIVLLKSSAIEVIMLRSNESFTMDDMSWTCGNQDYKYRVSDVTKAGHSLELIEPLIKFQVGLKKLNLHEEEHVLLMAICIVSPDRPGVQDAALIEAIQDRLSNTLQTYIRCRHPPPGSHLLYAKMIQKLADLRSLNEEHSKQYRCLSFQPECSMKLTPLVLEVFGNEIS
SMILES,"max response, negative = inhibition",Potency
COc1ccccc1OCCC(=O)OCC(=O)NCc1ccccc1,-14.2%,
CC(C)Cn1c(=O)c2ccccc2n2c(-c3cccc(Cl)c3)nnc12,21.6%,
C=C1C(=O)C23C(O)C1CCC2[C@]12COC3(O)C(O)C1C(C)(C)CC[C@H]2O (stereo partly drawn),,14.1 µM (active)
O=c1c(O)c(Br)ccc2c(Br)c(O)c(O)c(O)c12,,7.94 µM (active)
Cc1cc(Cl)ccc1OCC(=O)N(Cc1ccc(N(C)C)cc1)C1CCS(=O)(=O)C1 (stereo not drawn),9.26%,
O=C1C=C(c2ccc(Cl)cc2)C(=O)N1Nc1ccccc1,,22.4 µM (active)
CCOc1ccc(-n2c(N)c(C(=O)NCC3CCCO3)sc2=S)cc1 (stereo not drawn),,79.4 µM (active)
COc1ccccc1CNC(=O)Cn1nc(C)c2nn(-c3ccc(Cl)cc3)c(C)c2c1=O,3.2%,
CCn1cc(CCC(=O)NCc2ccc(F)cc2)c2ccccc21,-3.64%,
CC1(C)OC2CC(=O)OC[C@@]23C1CC(=O)[C@]1(C)C3CC[C@@]2(C)C(c3ccoc3)OC(=O)C3O[C@@]321 (stereo partly drawn),3.74%,
CC(Nc1ccc(-c2nc(-c3ccco3)no2)cc1[N+](=O)[O-])c1ccccc1 (stereo not drawn),0.644%,
COc1ccc(OC)c([C@H](O)CNC(=O)CN)c1,6.34%,
NS(=O)(=O)c1ccc(NC(=O)CSc2nnc3c(n2)[nH]c2ccccc23)cc1,5.25%,
CCOc1cccc(CC(=O)N2CCc3c([nH]c4ccccc34)C2c2ccc(F)cc2)c1OCC (stereo not drawn),6.55%,
Cc1cccc(NC(=O)Cn2nc(-c3ccc(Cl)cc3)c3ccccc3c2=O)c1,4.43%,
O=C(Cn1nc(CNc2ccc(Cl)cc2)[n+]2c1CCCCC2)c1ccc(Cl)cc1,,79.4 µM (active)
CCN(CC)C(=O)CSc1nnc(CNc2ccc(F)cc2)n1Cc1ccco1,6.05%,
Cc1cn([C@H]2CC(F)[C@@H](CO)O2)c(=O)[nH]c1=O (stereo partly drawn),-2.1%,
COc1cccc(NCCC(=O)c2cccc([N+](=O)[O-])c2)c1,,79.4 µM (active)
Cc1ccc(-c2ccc(/C=N/NC(=O)CN3CCOCC3)o2)cc1[N+](=O)[O-],,2.51 µM (active)
Cc1ccc(C(=O)Nc2ccc(OCc3cc(=O)n4c(C)csc4n3)cc2)cc1,-1.83%,
COc1ccc(N(CC(=O)Nc2cc(OC)ccc2OC)S(=O)(=O)c2c(C)noc2C)cc1,5.52%,

SMILES,"max response, negative = inhibition",Potency
O=c1cc(CO)oc(C(Nc2cccc([N+](=O)[O-])c2)c2ccccn2)c1O (stereo not drawn),,79.4 µM (active)
COc1ccc(NC(=O)C2CCCN(S(=O)(=O)c3cccc4nonc34)C2)cc1Cl (stereo not drawn),-11.1%,
O=C(CC1N=C2c3ccccc3N=C(SCc3cccc(Cl)c3)N2C1=O)NCc1ccc2c(c1)OCO2 (stereo not drawn),13.3%,
O=C(CSc1nc2ccccc2o1)N/N=C/c1ccccc1C(=O)O,-26.3%,
C=CCNC(=O)c1ccc2nc(-c3ccco3)c(-c3ccco3)nc2c1,-28.3%,
COc1ccccc1-c1cc(C(F)(F)F)nc(S(=O)(=O)CCCC(=O)Nc2ccc(F)cc2F)n1,,56.2 µM (active)
CC(CNC(=O)Cn1cnc2c(OCc3ccccc3)ncnc21)c1ccccc1 (stereo not drawn),-7.14%,
O=C(/C=C/c1ccccc1)c1ccccc1O,,17.8 µM (active)
CCc1c(C)sc(NC(=O)C2c3ccccc3Oc3ccccc32)c1C(=O)OC(C)C,-13.1%,
Cc1ccccc1NC(=O)CCOc1ccccc1,-6.86% and -22.6%,
CCCCCCCC1=Cc2ccc(F)cc2C(C(C(=O)OC)C(=O)OC)N1C(=O)OC (stereo not drawn),2.51%,
COc1cc2c(cc1OC)[C@@H](Cc1cc(OC)c(OC)c(OC)c1)[N+](C)(CCCOC(=O)CC/C=C/CCC(=O)OCCC[N+]1(C)CCc3cc(OC)c(OC)cc3[C@H]1Cc1cc(OC)c(OC)c(OC)c1)CC2 (stereo partly drawn),3.39%,
O=C(Nc1ccc(Oc2ccccc2)cc1)C1CCN(S(=O)(=O)c2ccc(Cl)cc2)CC1,-4.34%,
CCOC(=O)c1c(S(=O)(=O)N2CCCC(C(=O)NCc3ccc(F)cc3)C2)c(C)n(CC)c1C (stereo not drawn),12%,
O=C(Nc1ccccc1-c1nnn(CC(=O)N2CCN(c3ccccc3)CC2)n1)c1cccs1,-0.102%,
CCOc1cccc(CC(=O)N2CCc3c([nH]c4ccccc34)C2c2ccc(OC)cc2)c1OCC (stereo not drawn),11.9%,
CCOc1ccc(N(C)S(=O)(=O)c2cc(-c3cnc(C)o3)ccc2OC)cc1,-2.82%,
O=C1N(Cc2ccccc2)c2ccc(Cl)cc2C1(O)c1c[nH]c2ccccc12 (stereo not drawn),-7.22%,
C#CC(C)(CC)NC(=O)Cn1nnc(-c2ccc(OCc3c(F)cccc3Cl)cc2)n1 (stereo not drawn),15.5%,
Cc1ccc(S(=O)(=O)N2CCOCC2)cc1C(=O)Nc1ccccc1N1CCCC1,-16.8%,
CCOC(=O)c1ccc(NC(=O)c2nc(SCc3ccc(F)cc3)ncc2Cl)cc1,-10.3%,
COc1ccccc1N1CCN(C(CNC(=O)C(=O)NCc2ccc(C)cc2)c2cccnc2)CC1 (stereo not drawn),1.11%,

SMILES,"max response, negative = inhibition",Potency
COc1ccc(C2(C#N)CCC(C(=O)O)CC2)cc1OC1CCCC1 (stereo not drawn),5.35%,
C[C@]12CC[C@@H]3c4ccc(O)cc4C[C@@H](CCCCCCCCCS(=O)CCCC(F)(F)C(F)(F)F)C3[C@@H]1CC[C@@H]2O (stereo partly drawn),-2.01%,
COc1cc(C(=O)N(Cc2ccc(C(C)C)cc2)C2CCS(=O)(=O)C2)cc(OC)c1OC (stereo not drawn),-4.09%,
COc1ccc(NC(=O)CSc2nc3ccccc3n2CC(=O)N2CCCCC2C)cc1 (stereo not drawn),-0.157%,
CSc1nc(Nc2ccc(F)cc2)cc(-c2ccccc2)n1,5.7%,
Cc1csc(-c2coc3cc(O[C@@H]4O[C@H](CO)[C@@H](O)[C@@H](O)[C@H]4O)ccc3c2=O)n1,9.43%,
O=C(c1cccc(Cl)c1)N1CCN(CCc2ccncc2)CC1,9.31%,
COc1cc2c(cc1OC)CC(=O)N(CCCN(C)C[C@H]1Cc3cc(OC)c(OC)cc31)CC2,7.93%,
COc1ccc(Cc2n[nH]c(=S)n2NC(=O)Nc2ccc(C)cc2)cc1,-6.31%,
Cc1csc(NC(=O)c2ccc(-c3ccc(Cl)cc3Cl)o2)n1,-1.72%,
CCc1ccccc1NC(=O)CSc1nc(C)c(C(=O)Nc2ccccc2)c(-c2ccc(Cl)cc2)c1C#N,5.32%,
O=C(NCc1ccccc1)c1cc(-c2cccc(Cl)c2)on1,-16.6%,
CC(=O)OC1=C(C(C)=O)N(Cc2ccccc2)S(=O)(=O)c2ccccc21,8.35%,
O=C(C1CCCN(S(=O)(=O)c2cccc3nonc23)C1)N1CCN(c2ccccc2F)CC1 (stereo not drawn),-15.4%,
CCC(C(=O)Nc1ccc(C(C)C)cc1)c1ccccc1 (stereo not drawn),-16.3%,
COc1ccc(-c2nc3sc(CCNS(=O)(=O)c4ccc(F)c(C)c4)c(C)n3n2)cc1,16%,
Cc1cccc(NC(=O)C2CCCN2S(=O)(=O)c2cccc3nsnc23)c1C (stereo not drawn),-10.9%,
Cc1nn(CC(=O)N2CCN(c3cccc(C(F)(F)F)c3)CC2)c(=O)c2cc3sccc3n12,-6.46%,
CCCCNC(=O)c1ccc2c(c1)NC(=O)C(C(C)C)N2 (stereo not drawn),-3.65%,
COc1ccc(CCN=C2SCC(=O)N2Cc2ccccc2)cc1OC,3.18%,
O=C(Nc1cccc([N+](=O)[O-])c1)N1CCc2ccccc2C1,5.4%,
CC(=O)OCC(=O)[C@@]1(O)CCC2C3CCC4=CC(=O)CC[C@]4(C)C3C(=O)C[C@]21C (stereo partly drawn),-10.5%,

SMILES,"max response, negative = inhibition",Potency
Cc1[nH][nH]c(=O)c1C(c1ccc(-c2ccc(Cl)cc2)o1)c1c(C)[nH][nH]c1=O,,79.4 µM (active)
O=C(Cn1ncc(N2CCCC2)c(Br)c1=O)c1ccc(Cl)cc1,-1.29%,
CCS(=O)(=O)c1ncc(N(Cc2ccc(F)cc2)Cc2ccco2)c(C(=O)Nc2cc(C)ccc2C)n1,-5.22%,
COc1ccc(OCCCn2c(C)nc3cc(C)c(C)cc32)cc1,10%,
CCCOC(=O)c1ccc(N2C(=O)c3ccccc3C2=O)cc1,-19.4%,
C[C@@H](NC(=O)OC(C)(C)C)c1nnc(S(=O)(=O)Cc2ccccc2)o1,,28.2 µM (active)
Oc1c(C=Nc2cccc3nsnc23)ccc2ccccc12,,79.4 µM (active)
COc1ccccc1N1CCN(/N=C/c2ccc(O)cc2O)CC1,-16.7%,
Cc1ccc(C(NC(=O)N2CCCC2)C(Cl)(Cl)Cl)cc1F (stereo not drawn),6.9%,
COc1ccc(NC(=O)Cn2c(=O)n(CCC(C)C)c(=O)c3cccnc32)cc1Cl,11.2%,
CCOC(=O)c1c(NC(=O)COc2cc(C)ccc2C(C)C)sc(C)c1C,,39.8 µM (active)
Cc1c(Cl)cccc1-c1ccc(CNCCCSc2nnnn2C)o1,17.5%,
COC(=O)c1sc(=S)n(-c2ccccc2)c1N,,79.4 µM (active)
CCCCNC(=O)Cn1c(SCc2cccc(Cl)c2)nc2ccncc21,-15.1%,
O=C1N=C(N2CCc3ccccc3C2)S/C1=C\c1ccc(O)cc1,17.3%,
COc1ccc(-c2nc3ccccc3s2)cc1NC(=O)COc1ccccc1C,1.1%,
O=C(Oc1ccccc1C(=S)N1CCCCC1)c1cc([N+](=O)[O-])cc([N+](=O)[O-])c1,,89.1 µM (active)
Cc1cc(NC(=O)C2CCC(CNS(=O)(=O)c3ccc(Br)s3)CC2)ccc1Br (stereo not drawn),-18%,
COc1cc(C(=S)NCc2ccccc2)cc(Br)c1O,,50.1 µM (active)
O=C(c1cnn(-c2ccc(F)cc2)c1-n1cccc1)N1CCN(c2ccc(F)cc2)CC1,-3.32%,
COCCNC(=O)c1ccc2c(c1)N(Cc1cccc(Cl)c1)C(=O)c1ccccc1S2(=O)=O,5.24%,
COc1cc(CNCCSc2nnnn2C)ccc1OCc1ccc(Cl)cc1Cl,1.83%,
